# Reference: PubChem BioAssay (NCATS)
# Results filed as inconclusive are left out. Entries that show only a call come without a potency. The source made the active and inactive calls. Unless noted, calls follow the shape of the dose curve; as a rule, active = well fitted curve in the direction sought with a large enough effect; inconclusive = small, poorly fitted or top-dose-only effect, or another doubt; inactive = no such curve, though single readings can be large; an effect the other way counts as inactive or inconclusive.
# Experiments:
# [1] = biological target: Cytochrome P450 1A2 (Homo sapiens) (UniProt P05177); test: p450-cyp1a2 (AID 410; calls by dose curve; also: potency is read from the fitted curve at half-maximal effect); settings: recombinant CYP1A2, luciferin-ME demethylation, luminescence; series mostly up to 57 µM
# Procedure, shortened: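 Luminescent demethylation readout: Luciferin-ME (100uM, equal to Km) turned over by 20nM CYP1A2 for 60 min at room temperature after NADPH regeneration addition, following 10 min compound preincubation. Normalization used 57 uM furafylline as full inhibition.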
# [2] = biological target: Mitogen-activated protein kinase 10 (Mus musculus) (UniProt Q61831); test: JNK3 AlphaScreen Assay (AID 530; active = well fitted curve in either direction with a large enough effect, not every such curve was filed as active;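 also: kinase came from lysate of stimulated human HepG2 cells; signal reports phosphorylation of biotinylated GST-cJun 1-79 at Ser73 with 10 µM ATP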); settings: JNK3 lysate, c-Jun phosphorylation; series mostly up to 57.1 µM
# Procedure, shortened: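 Phosphorylation of biotinylated GST-cJun(1-79) at Ser73 is measured by AlphaScreen proximity luminescence. Enzyme is JNK3 in HepG2 lysates activated with interleukin-1beta and tumor necrosis factor alpha; ATP is 10 uM final.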
# [3] = biological target: 3',5'-cyclic-AMP phosphodiesterase 4B (Homo sapiens) (UniProt Q07343); test: qHTS Assay for Inhibitors of PDE-IV (AID 607; active = well fitted activation curve with a large enough effect in the main read-out, with a control signal flat, not every such curve was filed as active; also: potency is read from the fitted curve at half-maximal effect); settings: HEK293 ACTOne CNG channel cells, membrane potential fluorescence; series mostly up to 22.9 µM
# Procedure, shortened: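 HEK293 ACTOne cells with CNG channel (1000/well), endogenous PDE4; membrane potential dye, compounds up to 22.9 uM final. Fluorescence Ex 535/Em 590; RO 20-1724 (100 uM final) as reference.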
# [4] = biological target: Cytochrome P450 3A4 (Homo sapiens) (UniProt P08684); test: qHTS Assay for Inhibitors and Substrates of Cytochrome P450 3A4 (AID 884); settings: recombinant CYP3A4, Luciferin-PPXE luminescence; series mostly up to 57.1 µM; also: nearly all actives have a fitted effect of over 50% in size; also: potency is read from the fitted curve at half-maximal effect
# Procedure, shortened: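 Luminescent readout of luciferin produced by CYP3A4 (20 nM) dealkylation of Luciferin-PPXE, 25 uM (its KM). NADPH-driven reaction ran 60 min at RT after 10 min compound preincubation; data scaled to 57 uM ketoconazole as 100% inhibition.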
# [5] = biological target: Cytochrome P450 3A4 (Homo sapiens) (UniProt P08684); test: qHTS Assay for Activators of Cytochrome P450 3A4 (AID 885); settings: recombinant CYP3A4, Luciferin-PPXE luminescence, 60 min; series mostly up to 57.1 µM; also: nearly all actives have a fitted effect of over 65% in size
# Procedure, shortened: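 Human CYP3A4 dealkylates Luciferin-PPXE to luciferin, which luciferase detection converts to light. Substrate was at its KM (25uM), buffer 200mM KPO4, reaction 60 min at RT.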
# [6] = biological target: Cytochrome P450 2D6 (Homo sapiens) (UniProt P10635); test: qHTS Assay for Inhibitors and Substrates of Cytochrome P450 2D6 (AID 891); settings: recombinant CYP2D6, luciferin-ME EGE luminescence; series mostly up to 57.1 µM; also: nearly all actives have a fitted effect of over 60% in size; also: potency is read from the fitted curve at half-maximal effect
# Procedure, shortened: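 Luminescent read-out of luciferin formed by 5 nM human CYP2D6 demethylating 30 uM Luciferin-ME EGE (Km level) over 60 min at room temperature after NADPH regeneration addition. Data normalized to full inhibition by 1.43 uM quinidine.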
# [7] = biological target: Cytochrome P450 2C19 (Homo sapiens) (UniProt P33261); test: qHTS Assay for Inhibitors and Substrates of Cytochrome P450 2C19 (AID 899); settings: recombinant CYP2C19, luciferin-H EGE luminescence; series mostly up to 57.1 µM; also: nearly all actives have a fitted effect of over 60% in size; also: potency is read from the fitted curve at half-maximal effect
# Procedure, shortened: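 In 50mM KPO4, the reaction held 5nM enzyme and KM-level (10uM) Luciferin-H EGE; it ran 60 min at 37C after NADPH regeneration and a 10 min compound preincubation. Luminescence values were scaled to 57uM ketoconazole as complete inhibition.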
# 3',5'-cyclic-AMP phosphodiesterase 4B (Homo sapiens), sequence (Q07343 whole entry, looked up): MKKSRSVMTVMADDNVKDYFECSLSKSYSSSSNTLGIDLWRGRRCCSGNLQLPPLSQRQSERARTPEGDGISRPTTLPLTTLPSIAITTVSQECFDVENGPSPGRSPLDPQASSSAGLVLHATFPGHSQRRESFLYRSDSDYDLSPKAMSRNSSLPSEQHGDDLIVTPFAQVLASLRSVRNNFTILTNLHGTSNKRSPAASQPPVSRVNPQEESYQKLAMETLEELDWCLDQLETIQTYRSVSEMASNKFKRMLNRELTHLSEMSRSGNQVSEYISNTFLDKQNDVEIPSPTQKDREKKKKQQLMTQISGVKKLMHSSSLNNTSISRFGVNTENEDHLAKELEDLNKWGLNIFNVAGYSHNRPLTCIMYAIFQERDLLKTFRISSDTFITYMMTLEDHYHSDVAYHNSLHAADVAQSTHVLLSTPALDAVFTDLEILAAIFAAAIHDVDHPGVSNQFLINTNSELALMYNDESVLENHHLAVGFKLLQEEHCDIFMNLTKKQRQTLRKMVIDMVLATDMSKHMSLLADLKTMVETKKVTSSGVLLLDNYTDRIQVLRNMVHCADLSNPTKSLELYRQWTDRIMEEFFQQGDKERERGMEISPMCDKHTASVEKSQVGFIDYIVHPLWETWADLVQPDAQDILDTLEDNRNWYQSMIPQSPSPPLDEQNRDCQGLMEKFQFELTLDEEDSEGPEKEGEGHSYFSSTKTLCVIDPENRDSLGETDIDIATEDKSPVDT
# Cytochrome P450 2C19 (Homo sapiens), sequence (P33261 whole entry, looked up): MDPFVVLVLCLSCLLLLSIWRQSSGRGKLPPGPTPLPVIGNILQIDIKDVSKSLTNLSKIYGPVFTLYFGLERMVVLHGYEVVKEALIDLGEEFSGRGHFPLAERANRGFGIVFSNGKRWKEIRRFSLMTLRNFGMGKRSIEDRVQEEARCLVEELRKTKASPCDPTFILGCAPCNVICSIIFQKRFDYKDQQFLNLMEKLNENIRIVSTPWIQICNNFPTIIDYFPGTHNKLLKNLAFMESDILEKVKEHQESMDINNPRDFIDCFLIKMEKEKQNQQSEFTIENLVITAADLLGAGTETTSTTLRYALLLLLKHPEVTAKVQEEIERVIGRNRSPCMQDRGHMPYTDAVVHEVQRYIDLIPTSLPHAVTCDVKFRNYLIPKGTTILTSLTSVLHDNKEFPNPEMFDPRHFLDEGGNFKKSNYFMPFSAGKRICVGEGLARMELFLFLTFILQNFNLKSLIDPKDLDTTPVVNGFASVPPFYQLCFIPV
# Cytochrome P450 2D6 (Homo sapiens), sequence (P10635 whole entry, looked up): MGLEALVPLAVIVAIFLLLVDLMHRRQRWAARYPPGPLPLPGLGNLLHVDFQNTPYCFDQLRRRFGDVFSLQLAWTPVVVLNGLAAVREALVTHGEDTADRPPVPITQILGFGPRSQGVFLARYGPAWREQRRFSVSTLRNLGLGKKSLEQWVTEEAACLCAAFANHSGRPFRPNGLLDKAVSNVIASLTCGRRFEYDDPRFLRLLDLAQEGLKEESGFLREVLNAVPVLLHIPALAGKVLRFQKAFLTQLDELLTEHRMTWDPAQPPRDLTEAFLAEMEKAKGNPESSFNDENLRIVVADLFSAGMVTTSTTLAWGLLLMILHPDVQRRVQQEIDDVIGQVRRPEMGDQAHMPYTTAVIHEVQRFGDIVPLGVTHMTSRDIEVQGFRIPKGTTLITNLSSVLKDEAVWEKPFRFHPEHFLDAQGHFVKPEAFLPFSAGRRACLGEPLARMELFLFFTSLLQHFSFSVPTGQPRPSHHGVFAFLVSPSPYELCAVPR
# Cytochrome P450 3A4 (Homo sapiens), sequence (P08684 whole entry, looked up): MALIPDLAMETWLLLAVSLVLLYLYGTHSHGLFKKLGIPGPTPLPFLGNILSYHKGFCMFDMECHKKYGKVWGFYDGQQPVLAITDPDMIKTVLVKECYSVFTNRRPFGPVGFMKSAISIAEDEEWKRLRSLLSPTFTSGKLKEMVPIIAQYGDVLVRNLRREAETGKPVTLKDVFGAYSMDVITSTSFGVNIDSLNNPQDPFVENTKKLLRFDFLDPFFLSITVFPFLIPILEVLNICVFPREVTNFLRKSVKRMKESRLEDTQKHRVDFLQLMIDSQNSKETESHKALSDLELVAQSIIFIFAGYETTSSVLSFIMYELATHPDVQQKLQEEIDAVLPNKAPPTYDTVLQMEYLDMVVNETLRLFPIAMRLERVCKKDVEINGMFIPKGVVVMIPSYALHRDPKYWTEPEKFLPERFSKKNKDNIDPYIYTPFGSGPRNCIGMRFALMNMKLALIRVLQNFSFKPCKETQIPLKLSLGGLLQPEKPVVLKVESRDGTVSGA
# Cytochrome P450 1A2 (Homo sapiens), sequence (P05177 whole entry, looked up): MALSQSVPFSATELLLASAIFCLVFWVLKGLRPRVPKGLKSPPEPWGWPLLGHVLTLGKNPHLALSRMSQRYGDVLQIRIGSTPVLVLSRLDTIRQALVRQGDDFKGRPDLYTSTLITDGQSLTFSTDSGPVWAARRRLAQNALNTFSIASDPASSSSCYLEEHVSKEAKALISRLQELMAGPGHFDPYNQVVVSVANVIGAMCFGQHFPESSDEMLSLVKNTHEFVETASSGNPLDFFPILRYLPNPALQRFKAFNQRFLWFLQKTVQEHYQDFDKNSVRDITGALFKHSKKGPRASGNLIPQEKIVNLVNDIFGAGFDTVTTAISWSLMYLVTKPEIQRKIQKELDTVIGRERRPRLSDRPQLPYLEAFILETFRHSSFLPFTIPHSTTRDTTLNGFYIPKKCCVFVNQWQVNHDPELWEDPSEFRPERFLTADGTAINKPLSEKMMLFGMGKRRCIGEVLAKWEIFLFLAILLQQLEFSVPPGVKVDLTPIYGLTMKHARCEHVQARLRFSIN
Structure (SMILES),Potency [1],Potency [2],Potency [3],Potency [4],Potency [5],Potency [6],Potency [7]
C=C1C(=O)C=C2CN(C(=O)c3ccccc3)[C@@](Cc3ccc(OC)cc3)(C(=O)OC)[C@@H]12,15.8 µM (active),inactive,1.58 µM (active),1.58 µM (active),inactive,,
COC(=O)[C@@]1(Cc2ccc(F)cc2)[C@H]2c3cc(C(=O)N(C)C)n(CCCNc4ccc(C(F)(F)F)cc4Cl)c3C[C@H]2CN1C(=O)c1ccccc1,inactive,inactive,inactive,1.58 µM (active),inactive,,
C[C@@H](C(=O)NCc1ccc(S(C)(=O)=O)cc1)[C@H]1C[C@]1(C)[C@H](NC(=O)OCc1ccccc1)c1ccccc1,12.6 µM (active),inactive,inactive,3.16 µM (active),inactive,0.398 µM (active),
CCC[C@@H]1C[C@@]1(CCC)C(NC(=O)c1cccs1)c1ccc(Cl)cc1 (some centres undefined),10 µM (active),inactive,inactive,6.31 µM (active),inactive,,
C=C(CC1([C@@H](NP(=O)(c2ccccc2)c2ccccc2)[C@H]2C[C@@H]2CCN(C(=O)OCC)S(=O)(=O)c2ccc(C)cc2)CC1)c1ccccc1,inactive,inactive,inactive,1.58 µM (active),inactive,,
CC1(C)C(=O)C(c2ccccc2)=C2CN3C(=O)N(CCc4ccccc4)C(=O)C3(Cc3ccc(C(F)(F)F)cc3)C=C21 (centres undefined),inactive,inactive,inactive,2 µM (active),inactive,,
COC(=O)C1(C)C=C2C(=C(c3ccccc3)C(=O)C2C)CN1 (centres undefined),15.8 µM (active),inactive,inactive,,inactive,,
COC(=O)[C@@]1(Cc2ccc(OC)cc2)[C@H]2c3cc(C(=O)N4CCCC4)n(Cc4ccc(C(F)(F)F)nc4)c3C[C@H]2CN1C(=O)c1ccccc1,inactive,inactive,inactive,3.16 µM (active),inactive,,
CCCC[C@@H]1C[C@H]1C(NC(=O)c1cccnc1)c1ccc(Cl)cc1 (some centres undefined),7.94 µM (active),inactive,inactive,0.0794 µM (active),inactive,,2 µM (active)
C[C@H]1C2=C3C(CC[C@H]4C(OCc5ccc(F)cc5C(F)(F)F)OC[C@](C)([C@@H]34)N(C(=O)OC(C)(C)C)C2)C(CO)C1CO (some centres undefined),15.8 µM (active),inactive,inactive,,inactive,,
Cc1ccc(CNC(=O)[C@H]2C[C@@H]2[C@H](NP(=O)(c2ccccc2)c2ccccc2)c2ccccc2)c(F)c1F,inactive,inactive,inactive,0.316 µM (active),inactive,,
COC(=O)[C@@]1(Cc2ccccc2)[C@H]2c3cc(C(=O)N4CCCC4)n(Cc4nc5ccccc5[nH]4)c3C[C@H]2CN1C(=O)c1ccccc1,12.6 µM (active),inactive,inactive,1.26 µM (active),inactive,7.94 µM (active),
C[C@@H](C(=O)NCCF)[C@H]1C[C@]1(C)[C@H](NC(=O)OCc1ccccc1)c1ccccc1,15.8 µM (active),inactive,inactive,3.98 µM (active),inactive,6.31 µM (active),1.26 µM (active)
CNC(=O)[C@H](C)[C@@H]1C[C@@]1(C)[C@@H](NC(=O)OCc1ccccc1)c1ccccc1,20 µM (active),inactive,inactive,2.51 µM (active),inactive,3.16 µM (active),
COC(=O)[C@H]1C[C@@H]1[C@H](NC(=O)c1ccccc1)c1ccccc1,15.8 µM (active),inactive,inactive,inactive,,,7.94 µM (active)
COC(=O)[C@@]1(Cc2ccc(F)cc2)[C@H]2c3cc(C(=O)N4CCCC4)n(Cc4c(CO)[nH]cc(C)c4=O)c3C[C@H]2CN1C(=O)c1ccccc1,20 µM (active),inactive,inactive,2 µM (active),inactive,,
CC(=O)N[C@H](c1ccccc1)[C@@]1(C)C[C@@H]1[C@@H](C)C(=O)Nc1ccc2ccccc2c1,15.8 µM (active),inactive,inactive,7.94 µM (active),inactive,2 µM (active),5.01 µM (active)
C#CCCCC(=O)Nc1ccccc1,20 µM (active),inactive,inactive,,inactive,,
C[C@@H](C(=O)Nc1ccc2ccccc2c1)[C@H]1C[C@]1(C)[C@H](NC(=O)Oc1ccc(F)cc1)c1ccccc1,inactive,inactive,inactive,0.794 µM (active),inactive,2.51 µM (active),
C[C@@H](C(=O)Nc1ccc2ccccc2c1)[C@@H]1C[C@@]1(C)[C@@H](NC(=O)OCc1ccccc1)c1ccccc1,15.8 µM (active),inactive,inactive,7.94 µM (active),inactive,,3.16 µM (active)
COC(=O)[C@@]1(Cc2ccc(F)cc2)[C@H]2c3cc(C(=O)N(C)C)n(Cc4ccc(C(F)(F)F)nc4)c3C[C@H]2CN1C(=O)c1ccccc1,inactive,inactive,inactive,1.26 µM (active),inactive,,
COC(=O)[C@@]1(Cc2ccccc2)[C@H]2c3cc(C(=O)N4CCCC4)n(Cc4c(CO)[nH]cc(C)c4=O)c3C[C@H]2CN1C(=O)c1ccccc1,5.01 µM (active),inactive,inactive,2.51 µM (active),inactive,,
Cc1nn(C)c(Cl)c1S(=O)(=O)N[C@@H](c1ccccc1)[C@]1(C)C[C@H]1[C@@H](C)C(=O)Nc1ccc2ccccc2c1,5.01 µM (active),inactive,inactive,1.26 µM (active),inactive,,

Structure (SMILES),Potency [1],Potency [2],Potency [3],Potency [4],Potency [5],Potency [6],Potency [7]
COC(=O)[C@@]1(Cc2ccc(F)cc2)[C@@H]2[C@@H](CC(=O)[C@H]2CC(=O)C(=O)N(C)C)CN1C(=O)c1ccccc1,inactive,inactive,inactive,6.31 µM (active),inactive,,
COC(=O)[C@@]1(Cc2ccc(F)cc2)[C@H]2c3cc(C(=O)N4CCCC4)n(Cc4ccc(Cl)c(C(F)(F)F)c4)c3C[C@H]2CN1C(=O)c1ccccc1,inactive,inactive,inactive,2.51 µM (active),inactive,,
CC1(C)C(=O)C(c2ccccc2)=C2CN3C(=O)N(CCc4ccccc4)C(=O)C3(Cc3ccccc3)C=C21 (centres undefined),6.31 µM (active),inactive,inactive,2 µM (active),inactive,,
C[C@@H](C(=O)Nc1ccc2ccccc2c1)[C@@H]1C[C@@]1(C)[C@@H](N)c1ccccc1,15.8 µM (active),inactive,inactive,7.94 µM (active),inactive,,
COC(=O)[C@@]1(Cc2ccc(OC)cc2)[C@H]2c3cc(C(=O)N4CCCC4)n(CCn4cc([N+](=O)[O-])nc4C)c3C[C@H]2CN1C(=O)c1ccccc1,inactive,inactive,inactive,3.98 µM (active),inactive,,
COCC1C2CC[C@H]3C(OCc4ccc(OC)cc4)OC[C@]4(C)[C@H]3C2=C(CN4C(=O)OC(C)(C)C)[C@H](C)C1COC (some centres undefined),15.8 µM (active),inactive,inactive,1.58 µM (active),inactive,,
CCCC[C@H]1C[C@@H]1[C@@H]1N(P(=O)(c2ccccc2)c2ccccc2)C[C@@](O)(c2ccccc2)CC12CC2,inactive,inactive,inactive,2 µM (active),inactive,,
CC(C)=C1C(=O)C(c2ccccc2)=C2CN3C(=O)N(CCc4ccccc4)C(=O)[C@]3(Cc3ccccc3)[C@H]21,inactive,inactive,inactive,,inactive,,
COC(=O)[C@@]1(Cc2ccc(F)cc2)[C@@H]2C(=CC(=O)[C@H]2CC(=O)C(=O)N(C)C)CN1C(=O)c1ccccc1,inactive,inactive,inactive,,inactive,,
COC(=O)C1CC1C(NC(=O)[C@H]1CCCCN1)c1ccccc1 (some centres undefined),inactive,inactive,inactive,,inactive,,
CC[C@H]1C2=C3C(CC[C@H]4C(OCc5ccc(F)cc5C(F)(F)F)OC[C@](C)([C@@H]34)N(C(=O)OC(C)(C)C)C2)C(COC)C1COC (some centres undefined),inactive,inactive,inactive,,inactive,,
CCCCCC1=C2CNC(C)(C(=O)OC)C=C2C(C)C1=O (centres undefined),25.1 µM (active),inactive,inactive,,inactive,,
CCc1c2c(nc3ccc(OC)cc13)COC2,0.794 µM (active),inactive,inactive,,inactive,,
C[C@H](CO)NC(=O)[C@@H]1C[C@H]1[C@@H](NP(=O)(c1ccccc1)c1ccccc1)c1ccccc1,inactive,inactive,inactive,,inactive,,
C[C@@H](C(=O)NCc1ccccn1)[C@@H]1C[C@@]1(C)[C@@H](NC(=O)OCc1ccccc1)c1ccccc1,20 µM (active),inactive,inactive,,inactive,,2.51 µM (active)
CC[C@H]1C(=O)OC[C@@H]1Cc1cncn1C,inactive,inactive,inactive,,,inactive,inactive
COC(=O)[C@H]1C[C@@H]1[C@H](NC(=O)c1cc(C)on1)c1ccccc1,15.8 µM (active),inactive,inactive,,inactive,,
CCCCCC1=C2CNC(Cc3ccccc3)(C(=O)OC)C=C2C(C)C1=O (centres undefined),15.8 µM (active),inactive,inactive,,inactive,,6.31 µM (active)
O=C(NCc1cc(F)cc2c1OCCO2)[C@H]1C[C@@H]1[C@H](NP(=O)(c1ccccc1)c1ccccc1)c1ccccc1,15.8 µM (active),inactive,inactive,,inactive,,
COC(=O)[C@@H]1C[C@H]1[C@@H](NC(=O)c1cccnc1)c1ccccc1,12.6 µM (active),inactive,inactive,,inactive,,
COC(=O)[C@H]1C[C@@H]1[C@H](NC(=O)OCc1ccccc1)c1ccccc1,0.126 µM (active),inactive,inactive,,inactive,,
CCCC1(C(=O)OC)C=C2C(=C(C(C)C)C(=O)C2C)CN1 (centres undefined),inactive,inactive,inactive,,inactive,,
COCC1C2CC[C@H]3C(OCc4ccc(F)cc4C(F)(F)F)OC[C@]4(C)[C@H]3C2=C(CN4C(=O)OC(C)(C)C)[C@H](C)C1COC (some centres undefined),31.6 µM (active),inactive,inactive,,inactive,,
